High-throughput results deposited in PubChem BioAssay by several laboratories.
Only some compounds are listed: those with a hit (about 1.9% of all), similar ones and a draw of the others.
S1P4 ag: S1P4 receptor agonists, primary screen, cell-based; Sphingosine 1-phosphate receptor 4 (Homo sapiens), O95977; 0.35% of 220,000 active; S1P4-expressing cell line, agonist reporter assay; AID 1509, 2009; activation, % at 4.98 µM; in the data active = activation above about 11%
EP2 antag: human EP2 receptor antagonists, primary screen, TR-FRET cAMP, C6 glioma cells | AID 1422, 2008 | Prostaglandin E2 receptor EP2 subtype (Homo sapiens), P43116 | C6 glioma cells expressing human EP2; cells stimulated with saturating PGE2 | inhibition, % at 25 µM | 0.52% of 260,000 active;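 active = percent inhibition above 40 after rounding to a whole number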;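 also: rat C6 glioma host cells with rolipram phosphodiesterase inhibitor present; the protocol text gives 20 µM as final concentration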
Target sequence (P43116 whole entry, looked up): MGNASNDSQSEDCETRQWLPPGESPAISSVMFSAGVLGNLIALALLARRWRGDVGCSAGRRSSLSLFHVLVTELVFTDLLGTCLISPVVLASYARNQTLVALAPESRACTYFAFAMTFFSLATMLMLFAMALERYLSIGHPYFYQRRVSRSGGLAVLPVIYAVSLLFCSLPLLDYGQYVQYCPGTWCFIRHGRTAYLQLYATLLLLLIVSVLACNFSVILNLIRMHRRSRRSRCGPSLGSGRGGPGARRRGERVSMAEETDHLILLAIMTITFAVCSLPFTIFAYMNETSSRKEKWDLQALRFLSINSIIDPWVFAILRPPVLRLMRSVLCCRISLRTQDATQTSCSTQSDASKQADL
S1P3 antagonist: S1P3 receptor antagonists, primary screen, cell-based | 0.27% of 170,000 active | inhibition, % at 4.98 µM | CHO S1P3 NFAT-BLA reporter, FRET fluorescence, antagonist mode | Sphingosine 1-phosphate receptor 3 (Homo sapiens), Q99500;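 active = inhibition above the plate cutoff, the mean inhibition of test wells on that plate plus 3 SD, cut at about 28% in these data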;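 also: cells challenged with S1P at its EC80 of 0.8 µM; blue over green emission ratio from cleaved BLA substrate after 4 h stimulation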
Target sequence (Q99500 whole entry, looked up): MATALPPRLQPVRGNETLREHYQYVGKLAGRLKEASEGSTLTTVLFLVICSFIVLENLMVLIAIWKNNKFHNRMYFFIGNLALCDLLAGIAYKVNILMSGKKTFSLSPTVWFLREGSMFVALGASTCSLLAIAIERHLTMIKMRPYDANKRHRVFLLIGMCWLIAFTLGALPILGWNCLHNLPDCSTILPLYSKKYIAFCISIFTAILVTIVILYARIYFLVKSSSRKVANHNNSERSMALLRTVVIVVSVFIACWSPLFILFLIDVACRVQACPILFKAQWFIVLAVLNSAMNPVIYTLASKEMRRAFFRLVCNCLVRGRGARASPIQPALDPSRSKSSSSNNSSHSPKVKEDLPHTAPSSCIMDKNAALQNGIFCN
S1P4 antagonist: S1P4 receptor antagonists, primary screen, cell-based; S1P4-expressing cells, antagonist mode, reporter read-out; inhibition, % at 4.98 µM; 0.26% of 220,000 active; in the data active = inhibition above about 29%
EP2 modulator: EP2 receptor modulators, cAMP readout, primary screen, cell-based, HTRF cAMP, PGE2 stimulation | Prostaglandin E2 receptor EP2 subtype (Homo sapiens), P43116 | EP2-expressing cells, cAMP HTRF FRET, PGE2 co-stimulation | induction, % at 25 µM | 0.83% of 260,000 active;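 active = compounds whose cAMP rise, as percent of the full-agonist control response, exceeds 60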;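 also: rat C6 glioma line stably carrying human EP2 under a CMV promoter; the protocol text gives 20 µM as final concentration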
A number is an active result; 0 = inactive; - = not tested or not shown.

SMILES | S1P4 ag | EP2 antag | S1P3 antagonist | S1P4 antagonist | EP2 modulator
Fc1ccc(-c2csc3ncnc(N4CCc5ccccc5C4)c23)cc1 | 0 | 0 | 0 | 0 | 64
CCOc1cccc(CN2CCC(C(=O)N3CCCC(C)C3)CC2)c1O (centres undefined) | - | 0 | - | - | 0
O=S1(=O)N=C(N/N=C/C=C/c2ccccc2)c2ccccc21 | 0 | 0 | 0 | 0 | 0
Cc1ccc(CN(CCCn2ccnc2)Cc2ccc3c(c2)n(C)c(=O)n3C)s1 | - | 0 | - | - | 0
CCCN1Cc2cccc(C(=O)Nc3ccc4c(c3)OCO4)c2C1=O | 0 | - | 0 | 0 | 0
CCCc1nc(-c2ccc(-c3ccc(C)cc3)nc2OCC)no1 | - | 0 | - | - | 69
CSC1=NCCN1C(=O)Cc1ccc(Cl)cc1 | 0 | 0 | 66 | 0 | 0
COC(=O)c1cn(C(=O)/C=C/c2ccc(OC)c(OC)c2)c2ccccc12 | 0 | 43 | 0 | 0 | 0
Cc1onc(-c2ccccc2Cl)c1C(=O)OCc1cnc(Cl)s1 | 0 | 0 | 0 | 0 | 64.1
CCOc1ccc2[nH]c(=O)c(CN(CCN(C)C)C(=O)Nc3ccc(Cl)cc3)cc2c1 | - | 0 | - | - | 0
Cc1ccc(S(=O)(=O)NCC(=O)OCc2nnc(-c3ccccc3)o2)cc1C | 0 | 0 | - | 0 | 0
CC(=O)Oc1c(/C=C(\C#N)C(N)=O)[nH]c2ccccc12 | 0 | 94.9 | 0 | 0 | 0
O=C(Cn1cnc2ccccc2c1=O)Nc1ccc2c(c1)OCO2 | 0 | 0 | 0 | 0 | 0
COC1=CC(=O)C=C(OC)C1=O | - | 74.6 | - | - | 0
CC(=O)O[C@H]1CC[C@@]2(C)C(=CCC3C2CC[C@@]2(C)C3CC[C@@H]2C(C)CCCC(C)C)C1 (some centres undefined) | - | 0 | - | - | 0
COc1cc(OC)cc(C(=O)N2CCC(C(=O)Nc3ccc(Cl)cc3C)CC2)c1 | - | 0 | - | - | 0
CCOC(=O)c1c(NC(=O)C2C3C=CC(C3)C2C(=O)O)sc2c1CCC(C)C2 (centres undefined) | 0 | 0 | 0 | 0 | 0
CC(=O)O[C@H]1CC[C@@]2(C)C(=CC[C@H]3[C@H]2CC[C@]2(C)[C@@H]4[C@@H](C)[C@]5(CC[C@H](C)CN5)O[C@@H]4C[C@@H]32)C1 | - | 45 | - | - | 0
COc1cccc(CNC(=O)C2CCN(c3nc(C)cc(C)n3)CC2)c1 | - | 0 | - | - | 0
CCOC(=O)c1sc2nc(NC(=O)c3cccs3)sc2c1C | - | - | 70 | - | -
CCOC(=O)c1c(C(=O)OCC)c(C)n(Cc2cc(OC)c(OC)c(OC)c2)c1C | 0 | 0 | 0 | 0 | 0
CCOc1ccccc1NC(=O)CSc1nc2cc(OC)ccc2cc1CC | - | 0 | - | - | 0
CCOC(=O)c1ccc(S(=O)(=O)N(Cc2ccco2)Cc2cc3ccc(OC)cc3[nH]c2=O)cc1 | - | 0 | - | - | 0
Cc1ccc(-c2cc(C(=O)N3CCN(Cc4ccco4)C[C@@H]3C(C)C)n[nH]2)o1 | - | - | - | - | 0
CCOC(=O)c1c(NC(=O)c2cccs2)sc2c1CCC2 | - | 76 | 0 | - | -
SMILES | S1P4 ag | EP2 antag | S1P3 antagonist | S1P4 antagonist | EP2 modulator
COc1ccc(NC(=O)/C=C/C(=O)O)c(OC)c1 | 0 | 0 | 0 | 0 | 75
Cc1ccc(-c2nc3ccccc3c(=O)n2Cc2ccccc2)cc1 | 0 | 0 | 0 | 0 | 0
COC(=O)c1cc(-c2ccc(C=C3C(=O)OC4(CCCC4)OC3=O)o2)ccc1Cl | - | 88 | - | - | 0
O=C(c1ccco1)C1CCN(C(=O)c2ccc(-n3cnnn3)cc2)CC1 | - | - | - | - | 0
CC(C)Sc1nc(N2CCCC2)c2c(c1C#N)CC(C)(C)OC2 | 0 | 0 | - | 0 | 63
CC(C)c1nc2ccc(Br)cn2c1NC1CCCC1 | 0 | 0 | 0 | 0 | 65
O=C(C[C@@H]1C=Cc2ccccc2N1C(=O)c1ccccc1)c1ccccc1 | - | 59 | - | - | 0
CCOC(=O)c1c(NC(C)=O)sc2c1CC(C)CC2 (centres undefined) | - | 0 | - | - | 80
CCS(=O)(=O)N1CCN(S(=O)(=O)c2ccc(S(=O)(=O)N3CCCC(C)C3)cc2)CC1 (centres undefined) | - | 0 | - | - | 0
O=C(Sc1cccc2cccnc12)c1ccc(F)cc1 | 0 | 0 | 0 | 98 | 0
Cc1ccc(-c2nnn(CC(=O)Nc3nnc(C)s3)n2)o1 | - | 0 | - | - | 0
O=C(c1ccc(N2CCCCC2)cc1)N1CCCC(c2nc(-c3cccnc3)n[nH]2)C1 (centres undefined) | - | - | - | - | 0
CCOc1ccccc1C(=O)Nc1nc2c(s1)C(=O)CC(C)(C)C2 | - | 69 | - | - | 0
Cc1cc(NC(=O)CSc2nc3c(c(-c4cccnc4)c2C#N)CCC3)no1 | 0 | 49 | 0 | 0 | 0
c1ccc(Oc2nc(-c3cccnc3)nc3ccccc23)cc1 | 0 | 0 | 0 | 0 | 87
O=C(c1ccccc1-c1ccccc1)N1CCC(c2ccncc2)CC1 | - | 0 | - | - | 0
CC[C@H](Cn1nc(-c2cccs2)ccc1=O)NC(=O)c1cccs1 | - | - | - | - | 0
CN(C)C(=O)Oc1ccc(C2C3=C(CC(C)(C)CC3=O)OC3=C2C(=O)CC(C)(C)C3)cc1 | - | 0 | - | - | 0
Cn1c(=O)c2c(nc(Oc3ccc4c(c3)OCO4)n2Cc2ccc(Br)cc2)n(C)c1=O | 0 | 0 | 0 | 0 | 76
CC1CCN(C(=O)CSc2nc3ccccc3s2)CC1 | 0 | - | - | 0 | 0
Cc1cccc(C)c1NC(=S)N(Cc1ccccc1)Cc1cccs1 | 0 | 0 | 0 | 0 | 63
CC1(C)CC(N(Cc2ccccc2)Cc2ccncc2)CC(C)(C)N1 | - | 0 | - | - | 0
COc1ccc(C(=O)c2ccccc2)cc1 | 0 | 0 | 0 | 0 | 0
O[C@@H](c1cc(-c2ccccc2)nc2c1ccc1ccccc12)[C@@H]1CCCCN1 | - | 84 | - | - | 0
CN(C)CCC(=O)[C@]1(O)CC[C@@H]2[C@H]3CC=C4C[C@@H](O)CC[C@]4(C)[C@@H]3CC[C@]21C | - | 65 | - | - | 0
SMILES | S1P4 ag | EP2 antag | S1P3 antagonist | S1P4 antagonist | EP2 modulator
Cc1ccc2[nH]c3c(NCc4ccco4)ncnc3c2c1 | 0 | 0 | 59 | 0 | 0
S=c1[nH]nc(-c2ccco2)n1/N=C/c1cccc(Cl)c1Cl | 0 | 0 | 0 | 0 | 61
CC(C)CC(NC(=O)C1CCCCC1)c1nc2cccnc2n1C (centres undefined) | - | 0 | - | - | 0
CCOC(=O)c1sc(NC(=O)c2ccc(OCC)c(Cl)c2)c(C#N)c1C | - | 0 | - | - | 0
Cc1cccc(NC(=O)C2Cc3ccccc3CN2S(=O)(=O)c2cccs2)c1 (centres undefined) | - | 0 | - | - | 0
O=C(Nc1sc2c(c1C(=O)O)CCCCC2)c1ccco1 | 0 | 0 | 0 | 0 | 0
CC1CCC2(OC1)OC1CC3C4CC[C@H]5C[C@@H](O)CC[C@]5(C)C4CC(=O)[C@]3(C)C1C2C (some centres undefined) | - | 0 | - | - | 0
O=C(Nc1ccc(Nc2ccc3c(c2)C(=O)c2ccccc2C3=O)c2c1C(=O)c1ccccc1C2=O)c1ccccc1 | - | 44.5 | - | - | 0
COc1cccc(OC)c1C(=O)N1CCN(C(C)C)CC1 | - | 0 | - | - | 0
Clc1ccc2c(c1)N(CCCN1CCCC13CCCCC3)c1ccccc1S2 | - | 53 | - | - | 0
O=C(CSc1nnc2scc(-c3ccccc3)n12)N1CCCCC1 | - | 0 | - | - | 0
COC(=O)c1c(C)nc2c(c(SC)nn2-c2ccccc2)c1N | 0 | 0 | - | 0 | 63
Cc1c(C(=O)OCCOC(C)C)[nH]c2c1C(=O)CC(c1ccco1)C2 (centres undefined) | 0 | 0 | 53.7 | 0 | 0
